According to PubChem BioAssay (NCATS):
Records with an inconclusive call do not appear. Active and inactive are the calls of the source. Calls follow the shape of the dose curve; as a rule, active = well fitted cell-killing curve with a large enough effect; inconclusive = small, poorly fitted or top-dose-only effect, or effect the other way; inactive = flat fitted curve, though single readings scatter.
% is scaled to controls: 0 for no effect and ±100 for the full control effect.

Experiment: qHTS assay for cell viability of the p53RE-bla HCT-116 cell line (AID 743292); also: nearly all actives have a fitted effect of over 55% in size
Conditions: p53RE-bla HCT-116 viability, ATP luminescence, 16 h; series mostly up to 95 µM; activity change, negative = cytotoxicity: at the top concentration
Excerpt: U.S. Tox21 Program National Center for Advancing Translational Sciences [NCATS] NIH Chemical Genomics Center [NCGC] U.S. Environmental Protection Agency [EPA] National Institutes of Environmental Health Sciences [NIEHS] National Toxicology Program [NTP] U.S. Food and Drug Administration [FDA] Tox21 Assay Overview: The CellTiter-Glo Luminescent Cell Viability Assay (Promega, Madison, WI) is a homogeneous method to determine the number of viable cells in culture based on quantitation of the ATP present, which signals the presence of metabolically active cells. This cell viability assay was used to screen environmental chemicals in the CellSensor p53RE-bla HCT-116 cell line (Invitrogen).
Tox21 Assay Protocol Summary: Cell viability after compound treatment was measured using a luciferase-coupled ATP quantitation assay (CellTiter-Glo viability assay, Promega, Madison, WI) in CellSensor p53RE-bla HCT-116 cell line (Invitrogen). Total intracellular ATP content corresponds to the number of metabolically competent cells after compound treatment. The cells were dispensed at 4,000 cells/5 uL/well in 1,536-well white/solid bottom assay plates using a Flying Reagent Dispenser (Aurora Discovery, San Diego, CA). The cells were incubated for 5 h at 37 C, followed by the addition of 23 nL of compounds dissolved in DMSO, positive controls or DMSO only using a pintool work station (Kalypsys, San Diego, CA). The assay plates were incubated for 16 h at 37 C, followed by the addition of 5 uL/well of CellTiter-Glo reagent. After 30 min incubation at room temperature, the luminescence intensity of the plates was measured using a ViewLux plate reader (PerkinElmer, Shelton, CT).
For `Nc1c(Cl)c(Cl)c(Cl)c(Cl)c1Cl`, the “activity change, negative = cytotoxicity” value was -0.498% (inactive).
With `O=[N+]([O-])/N=C1\NCCN1Cc1ccc(Cl)nc1` the “activity change, negative = cytotoxicity” value was -15.2% (inactive).
For `Nc1ccc(Sc2ccc(N)cc2)cc1`, the Potency was “inactive”.
With `CS(=O)(=O)c1ccc(C(=O)C2C(=O)CCCC2=O)c([N+](=O)[O-])c1` the “activity change, negative = cytotoxicity” value was 6.72% (inactive).
In the case of `O=S(=O)(O)C(F)(F)C(F)(F)C(F)(F)C(F)(F)F`, the Potency is reported as “inactive”.
With `COCCOCCO` the Potency was “inactive”.
For `O=C(O)C(Cl)Cl`, the Potency was “inactive”.
In the case of `CCCCOC(=O)c1ccccc1C(=O)OCc1ccccc1`, the Potency is reported as “inactive”.
With `COc1ccc(C(c2ccc(OC)cc2)C(Cl)(Cl)Cl)cc1` the Potency was “inactive”.
With `O=S(=O)(c1ccc(Cl)cc1)c1ccc(Cl)cc1` the Potency was “inactive”.
In the case of `Nc1ccc(Cl)cc1`, the “activity change, negative = cytotoxicity” value is reported as -2.79% (inactive).
For `c1cc2ccc3cccc4ccc(c1)c2c34`, the Potency was “inactive”.
For `CC(C)(O)C(=O)Nc1ccc([N+](=O)[O-])c(C(F)(F)F)c1`, the “activity change, negative = cytotoxicity” value was -14.4% (inactive).
In the case of `CCO/N=C(\CC)C1=C(O)CC(c2c(C)cc(C)cc2C)CC1=O` (stereo not given), the “activity change, negative = cytotoxicity” value is reported as -12.4% (inactive).
With `C=CCC1=C(C)C(OC(=O)C2C(C=C(C)C)C2(C)C)CC1=O` (stereo not given) the Potency was “inactive”.
For `Nc1ccc(N=Nc2ccccc2)cc1`, the “activity change, negative = cytotoxicity” value was 8.2% (inactive).
With `CN(C)[C@@H]1C(=O)C(C(N)=O)=C(O)[C@@]2(O)C(=O)C3=C(O)c4c(O)cccc4[C@@](C)(O)[C@H]3[C@H](O)[C@@H]12` the Potency was “inactive”.
In the case of `O=C(Nc1ccccc1-c1ccc(Cl)cc1)c1cccnc1Cl`, the “activity change, negative = cytotoxicity” value is reported as -11.3% (inactive).
In the case of `C1CCC(NC2CCCCC2)CC1`, the Potency is reported as “inactive”.
In the case of `CCCCC(CC)COC(=O)c1ccccc1C(=O)OCC(CC)CCCC` (stereo not given), the Potency is reported as “inactive”.
For `Nc1ccc(Cl)cc1N`, the Potency was “inactive”.
For `COc1nn(CSP(=S)(OC)OC)c(=O)s1`, the “activity change, negative = cytotoxicity” value was -11.5% (inactive).
With `O=C(O)COc1nc(Cl)c(Cl)cc1Cl` the “activity change, negative = cytotoxicity” value was -3.85% (inactive).
With `ClC1=C(Cl)[C@]2(Cl)[C@@H]3[C@@H]4C[C@@H]([C@H]5O[C@@H]45)[C@@H]3[C@@]1(Cl)C2(Cl)Cl` the “activity change, negative = cytotoxicity” value was -8.71% (inactive).
For `O=[N+]([O-])c1cc([N+](=O)[O-])c2ccccc2c1`, the “activity change, negative = cytotoxicity” value was 7.82% (inactive).
With `CCCCCCCCCC(CC)c1ccc(S(=O)(=O)O)cc1` (stereo not given) the Potency was “inactive”.
For `Cc1cc(O)ccc1Cl`, the “activity change, negative = cytotoxicity” value was -6.83% (inactive).
With `CCCN(CCC)c1c([N+](=O)[O-])cc(S(N)(=O)=O)cc1[N+](=O)[O-]` the “activity change, negative = cytotoxicity” value was -3.84% (inactive).
For `CO/C=C(/C(=O)OC)c1ccccc1Oc1cc(Oc2ccccc2C#N)ncn1`, the “activity change, negative = cytotoxicity” value was -23.4% (inactive).
With `CCCCCCCCc1ccc(O)cc1` the Potency was “inactive”.
In the case of `O=C(O)COc1ccccc1`, the “activity change, negative = cytotoxicity” value is reported as -9.57% (inactive).
With `O=[N+]([O-])c1c2ccccc2cc2ccccc12` the “activity change, negative = cytotoxicity” value was -2.25% (inactive).
For `O=C(O)c1cc(Oc2ccc(C(F)(F)F)cc2Cl)ccc1[N+](=O)[O-]`, the “activity change, negative = cytotoxicity” value was -7.69% (inactive).
With `CC(C)(C)C(O)C(Oc1ccc(Cl)cc1)n1cncn1` (stereo not given) the “activity change, negative = cytotoxicity” value was 2.16% (inactive).
In the case of `O=[N+]([O-])c1c(Cl)c(Cl)cc(Cl)c1Cl`, the “activity change, negative = cytotoxicity” value is reported as 3.25% (inactive).
For `CCCCCCCCCCCCCCCC[N+](C)(C)C`, the “activity change, negative = cytotoxicity” value was 7.03% (inactive).
With `O=S(=O)(O)C(F)(F)C(F)(F)C(F)(F)C(F)(F)C(F)(F)C(F)(F)C(F)(F)C(F)(F)F` the Potency was “inactive”.
For `COC(C)(C)CCCC(C)C/C=C/C(C)=C/C(=O)OC(C)C` (stereo not given), the Potency was “inactive”.
For `CC(C)Oc1cccc(NC(=O)c2ccccc2C(F)(F)F)c1`, the “activity change, negative = cytotoxicity” value was -2.7% (inactive).
In the case of `O=C(O)CCCOc1ccc(Cl)cc1Cl`, the “activity change, negative = cytotoxicity” value is reported as -8.64% (inactive).
